Screens deposited in PubChem BioAssay by several laboratories.
The list is not random: actives were taken first. Their share in the collection is about 3%.
Mcl1 Bid PPI – Mcl-1/Bid interaction inhibition; TR-FRET Mcl-1/Bid-Dy647 peptide binding, 1536-well; AID 1021; inhibition, % at 21.7 µM; 0.97% of 220,000 active;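 active means compounds that cut the binding signal by more than half at the single screening dose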;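 further: His-tagged Mcl-1 with europium anti-His antibody binding Bid BH3 peptide; 0% = Mcl-1 plus peptide wells and 100% = peptide-only wells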
Arbovirus anti – antivirals against arbovirus infection; arbovirus infection cell-based antiviral screen; inhibition, % at 10 µM; 0.37% of 200,000 active; in the data active means inhibition above about 30%
Mcl1-Noxa inh – disrupts binding of human Mcl-1 to Noxa peptide | 1.5% of 220,000 active | AID 1022 | TR-FRET Mcl-1/Noxa peptide binding, 2 h | inhibition, % at 21.7 µM | Q07820;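 active means compounds that cut the protein-peptide binding signal by more than 50% relative to plate controls in a single-dose test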;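 further: His-tagged Mcl-1 with rhodamine Noxa BH3 peptide and terbium anti-His antibody; 0% = Mcl-1 plus Noxa peptide wells and 100% = peptide-only wells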
14-3-3 Bad inh – disrupts binding of bovine 14-3-3 zeta to phospho-Bad peptide; P63103; TR-FRET 14-3-3zeta/Dy647-pBad peptide displacement, 1 h; inhibition, % at 21.7 µM; 0.71% of 220,000 active;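 active means inhibition above about 70%, limit read from the data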;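 further: 0% = full 14-3-3 plus peptide FRET controls and 100% = background without 14-3-3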
Target sequence (P63103 whole entry, looked up): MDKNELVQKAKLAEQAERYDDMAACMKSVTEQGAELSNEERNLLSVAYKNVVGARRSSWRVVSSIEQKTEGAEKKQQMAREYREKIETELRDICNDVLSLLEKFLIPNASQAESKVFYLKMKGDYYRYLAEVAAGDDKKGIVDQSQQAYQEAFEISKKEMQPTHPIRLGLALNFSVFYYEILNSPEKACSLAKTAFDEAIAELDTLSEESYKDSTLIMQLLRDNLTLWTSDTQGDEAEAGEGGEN
Mcl-1 Bim block – disrupts Bim peptide binding to human Mcl-1 | inhibition, % at 10 µM | 0.1% of 190,000 active | Q07820 | Bead-based flow cytometry, Bim peptide-Mcl-1 binding; in the data active means inhibition above about 40%;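 further: 0% = no compound tracer wells and 100% = peptide blocker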
The depositor's hits bear a star; · = no result given; [ ] = dose if it differs, or a comment.

SMILES | Mcl1 Bid PPI | Arbovirus anti | Mcl1-Noxa inh | 14-3-3 Bad inh | Mcl-1 Bim block
Cc1ccc(C(=O)NC2(C(F)(F)F)N=C3SCCN3C2=O)cc1 (centres undefined) | -23.2 | 0.2 | -3.1 | 74.0* | 0.0
CCOc1ccc(-c2csc(NC(=O)CSCC(=O)O)n2)c2ccccc12 | 2.3 | 32.3* | 5.7 | 0.8 | -2.0
O=C(O)c1ccc(S(=O)(=O)Nc2ccc(O)c(Sc3nc4ccccc4s3)c2)cc1 | -46.2 | 2.6 | 50.8* | 12.1 | 0.0
C/C(CC(=O)Nc1cccc(C(F)(F)F)c1)=N/NC(=O)C(=O)NCCO | -1.7 | · | 1.4 | -23.5 | ·
COc1cccc2cc(C(N)=O)/c(=N/NC(=O)COc3ccc(Cl)cc3)oc12 | 63.8* | -22.6 | 4.0 | 31.2 | -2.0
Cc1ccc(C2(CCNCc3ccc(N(C)C)cc3)CCOC(C(C)C)C2)cc1 (centres undefined) | -35.1 | -32.6 | 56.4* | -3.7 | 0.0
Cc1ccc([N+](=O)[O-])cc1NC(=O)Cc1cccs1 | -21.5 | -6.1 | 55.6* | 56.0 | 0.0
O=C(CNc1ccccc1)N/N=C/c1c[nH]c2ccccc12 | -30.4 | 5.6 | 8.7 | 5.3 | -7.0
O=C(O)C1C2C=CC(C2)C1C(=O)NCc1ccc(Cl)c(Cl)c1 (centres undefined) | -42.6 | -1.4 | 24.7 | -8.8 | -5.0
O=C(NC(Cc1ccccc1)C(=O)O)c1ccc(S(=O)(=O)N2CCCC2)cc1 (centres undefined) | 4.9 | 13.8 | 19.8 | 0.1 | -3.0
CCN(CC)S(=O)(=O)c1ccc(C)c(NC(=S)NNC(=O)C2CC2)c1 | -37.9 | 2.7 | 13.9 | -11.2 | -12.0
OCCCN=c1cc(-c2ccccc2)oc2ccc(Cl)cc12 | -18.5 | -32.5 | 8.0 | 192.7*[fluorescence artefact?] | 0.0
CCCCN=C1NN=C(c2cccc([N+](=O)[O-])c2)CS1 | 8.5 | -9.5 | 50.6* | -4.5 | 3.0
COc1ccc(C2=CC(=O)C=CC2=O)cc1 | 14.7 | · | 87.5* | 36.6 | ·
O=C(N/N=C/c1ccc(O)cc1)c1csc2c1CCCC2 | -23.5 | -4.6 | 21.6 | -0.8 | -3.0
CN1CCN(c2ccc([N+](=O)[O-])cc2/C=N/NC(=O)c2cccc([N+](=O)[O-])c2)CC1 | -0.4 | 5.5 | 90.7* | -3.5 | -3.0
Cc1ccc(-n2c(SCC(=O)NCCN3C(=O)CSC3=O)nnc2-c2ccccc2)cc1C | 51.5* | -2.1 | 10.8 | -1.0 | -6.0
Cc1ccc(CSCc2nc3ccccc3[nH]2)cc1 | -3.5 | 35.7* | 1.6 | -7.0 | 0.0
COC(=O)c1ccccc1NC(=O)COC(=O)c1ccc(C)c(NC(=O)c2ccco2)c1 | -15.6 | -8.9 | -12.9 | 88.5*[fluorescence artefact?] | 0.0
CC(=O)c1c(C)nc(-c2ccc(Cl)cc2)nc1N=CN(C)C | 3.0 | 0.2 | 19.9 | 84.3* | -1.0
O=C(Cc1cccs1)Nc1nnc(CCc2ccccc2)s1 | -0.3 | 6.3 | 9.7 | 4.9 | 2.0
CC(C)COC(=O)C1C(=O)CC(C)(O)C(C(=O)OCC(C)C)C1c1cccnc1 (centres undefined) | -7.6 | 1.5 | 11.0 | 9.3 | 0.0
CC(C)n1c(=S)[nH]c2scc(-c3cccs3)c2c1=O | -17.0 | · | 73.1* | 0.6 | ·
S=c1[nH]nc(-c2n[nH]c3c2CCC3)n1/N=C/C=C/c1ccco1 | -36.5 | · | 10.3 | 0.1 | ·
COc1cccc(/C=N/NC(=O)c2ccc(COc3ccc(Cl)cc3Cl)o2)c1 | 5.1 | 5.0 | 10.7 | 11.9 | 0.0
SMILES | Mcl1 Bid PPI | Arbovirus anti | Mcl1-Noxa inh | 14-3-3 Bad inh | Mcl-1 Bim block
CO/N=C/c1cccn1-c1nccc(OC)c1C#N | -25.6 | -0.8 | 4.9 | -7.4 | 0.0
OCCN1CCN(c2cc(-c3ccccc3)c3ccccc3n2)CC1 | 10.5 | -30.8 | 25.1 | 20.5 | -4.0
Cc1nc2c(ncn2-c2ccccc2)c(=O)n1NC(=O)CN1CCCCC1 | -12.9 | · | 3.4 | -0.8 | ·
Cc1nc(Nc2ccc(O)cc2)c2c3c(sc2n1)CCCC3 | -13.4 | · | 19.6 | 2.1 | ·
Cc1cc(=O)c2ccc(C(F)(F)F)cc2[nH]1 | 82.7* | · | 29.8 | 56.6 | ·
CC(=O)c1c(C)nc(-c2ccc(Cl)cc2)nc1N | -19.9 | 4.6 | 30.6 | 44.8 | 3.0
COc1cccc2c(=S)c(CCC(C)=O)c(C)[nH]c12 | 9.2 | 1.3 | 99.8* | 5.5 | -3.0
